# High-throughput results: PubChem BioAssay, National Center for Advancing Translational Sciences (NCATS)
# Sampled rows, rich in hits. Any-hit rate of the full collection: about 9.2%.
# ELG1 genotox = genotoxicity induction in ELG1-luciferase HEK293T cells; HEK293T ELG1-luciferase reporter, luminescence, 16 h; Potency, µM (titrated, usually from 46 µM), for the others: at the highest dose activity change, positive = activation, hits mostly activators; actives 1.3% (n = 330,000); AID 504466; also: % of control where 0% means no effect; nearly all actives have a fitted effect of over 60% in size
#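 Genotoxic stress is detected as increased luminescence from luciferase-tagged ELG1 in HEK293T cells, measured with ONE-Glo after a 16 hr treatment at 37 °C.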
# SMN2 splice enh = increases expression of the SMN2 splice variant. Potency, µM (series often up to 46.1 µM), for the others: at the top dose activity change, positive = activation, most hits filed as activators. actives 2.8% (n = 210,000). HEK293 SMN2-luciferase splicing reporter, luminescence, 30-36 h. AID 1458; also: % of control where 0% means no effect; nearly all actives have a fitted effect of over 55% in size
#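 HEK293 cells carry an SMN2 […]–luciferase reporter in which exon 7 inclusion puts luciferase in frame. Cells were plated 10-12 h before compound addition, then incubated 30-36 h at 37C. ONE-Glo luminescence was read; sodium butyrate at 4.5 mM final served as control.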
# Rab9 promoter act = activates the Rab9 promoter. AID 485297. actives 2.8% (n = 320,000). Potency, µM (doses to about 9.22 µM), for inactives: at the top dose activation, negative = inhibition, most hits filed as activators. Huh7 Rab9 promoter-luciferase reporter, luminescence, 24 h; also: % of control where 0% means no effect; nearly all actives have a fitted effect of over 60% in size
#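 Rab9 promoter-driven luciferase in stably transfected Huh7 cells; 1500 cells/well rested 2 h, exposed to compound in DMSO for 24 h at 37 °C, 5% CO2. Luminescence read 10 min after adding luciferase reagent at ambient temperature.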
# ELG1 repair inh = blocks ELG1-dependent DNA repair in HEK293T cells | actives 2.3% (n = 330,000) | HEK293T ELG1-luciferase reporter, luminescence, 16 h; DNA damage induced by 5-fluorouridine | Potency, µM (series often up to 46.1 µM), inactives show at the top dose activity change, negative = inhibition, actives largely listed as inhibitors; also: % is scaled to controls: 0 for no effect and ±100 for the full control effect; nearly all actives have a fitted effect of over 55% in size
#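 5-Fluorouridine DNA damage + compound/DMSO, 2,000 cells/well, 16 h, 37 °C/5% CO2. ONE-Glo, 30 min RT, luminescence. Readout = decrease in reporter signal.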
# FLuc modulator = counter-screen for miR-21 project: firefly luciferase inhibitors or activators. P08659. purified FLuc, Km substrates, luminescence inhibition. Potency, µM (series often up to 57.5 µM), inactives show top-dose activity change, negative = inhibition, hits mostly inhibitors. actives 6.9% (n = 360,000). AID 588342;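 also: plate controls were vehicle for no effect and reference inhibitor for full effect; nearly all actives have a fitted effect of over 55% in size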
# Target sequence (P08659 whole entry, looked up): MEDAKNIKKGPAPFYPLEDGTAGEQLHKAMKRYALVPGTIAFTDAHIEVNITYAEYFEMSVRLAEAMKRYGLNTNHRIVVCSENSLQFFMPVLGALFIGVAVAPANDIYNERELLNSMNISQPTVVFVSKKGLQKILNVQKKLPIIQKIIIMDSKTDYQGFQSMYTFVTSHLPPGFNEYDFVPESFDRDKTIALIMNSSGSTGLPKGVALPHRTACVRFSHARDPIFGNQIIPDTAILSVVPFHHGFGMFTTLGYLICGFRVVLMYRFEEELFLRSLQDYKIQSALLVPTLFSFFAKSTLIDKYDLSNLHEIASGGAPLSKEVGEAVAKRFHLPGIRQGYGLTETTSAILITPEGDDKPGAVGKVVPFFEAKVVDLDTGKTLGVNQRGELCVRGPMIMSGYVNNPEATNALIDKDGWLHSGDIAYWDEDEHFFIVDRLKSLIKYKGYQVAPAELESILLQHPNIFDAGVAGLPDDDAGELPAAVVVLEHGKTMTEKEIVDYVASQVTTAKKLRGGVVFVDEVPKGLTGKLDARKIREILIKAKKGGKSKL
#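 Purified P. pyralis luciferase (10nM final) with 10uM D-luciferin and 10uM ATP (Km levels) in 50mM Tris acetate pH 7.5, 10mM Mg acetate, 0.01% Tween-20, 0.05% BSA; qHTS 6-point titration, ~60 µM downward; luminescence read.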
# NPC1 promoter act = NPC1 promoter activation; Potency, µM (doses to about 9.22 µM), for inactives: at the highest dose activation, actives largely listed as activators; Huh7 NPC1 promoter luciferase reporter, 24 h; actives 2.4% (n = 320,000); also: % of control where 0% means no effect; nearly all actives have a fitted effect of over 60% in size
#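 Luminescence from an NPC1 promoter-driven luciferase reporter in stably transfected Huh7 cells was measured after 24 h compound treatment at 37 °C, followed by 10 min ambient incubation with luciferase detection reagent.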
# * hit, by the source's call; ? = inconclusive; . = no result given. Calls follow the shape of the dose curve; as a rule, active = well fitted curve in the direction sought with a large enough effect; inconclusive = small, poorly fitted or top-dose-only effect, or another doubt; inactive = no such curve, though single readings can be large; an effect the other way counts as inactive or inconclusive. Potency is read from the fitted curve at half-maximal effect.
SMILES,ELG1 genotox,SMN2 splice enh,Rab9 promoter act,ELG1 repair inh,FLuc modulator,NPC1 promoter act
Cc1ccc(NC(=O)c2scc3c2CCCC3)cc1,1.8µM*,1.4µM*,1.8µM*,?,0.48µM*,4µM*
CCCCCCCCCCCCCC(=O)N[C@@H](C)[C@H](O)c1ccccc1,.,-10%,.,.,.,.
CCN=C1S/C(=C\c2sccc2C)C(=O)N1CC,?,24%,?,?,12µM*,?
COC(=O)c1cc(NC(=O)/C=C/c2ccc3c(c2)OCO3)cc(C(=O)OC)c1,4%,?,-2%,?,0%,-2%
COc1ccc(C(=O)/C=C/Nc2cc(C)on2)cc1,6.5µM*,25%,2.5µM*,?,6µM*,2.2µM*
O=C(Cn1cncc1-c1ccc([N+](=O)[O-])cc1)Nc1ccccc1F,14%,21%,0%,23%,1%,2%
FC(F)(F)c1ccccc1-n1c(-c2cnccn2)n[nH]c1=S,?,.,11%,?,17µM*,11%
COc1ccc(Cn2c(C3CCCCC3)nc3c(c(=O)c4ccccc4n3C)c2=O)cc1,-9%,.,-2%,?,-3%,-2%
O=C(NC1CC1)c1ccc(C2SCC(=O)N2Cc2ccccc2)cc1 (stereo not given),-1%,-9%,-4%,9%,-3%,-10%
NC(=O)C1CCN(c2nc(-c3cc4ccccc4o3)cs2)CC1,4%,.,?,?,11µM*,?
CCc1ccc(-n2cc(-c3ccc(F)cc3)[n+]3c2SCCC3)cc1,-16%,-45%,-30%,4.6µM*,2%,-32%
O=C(CCCOc1ccccc1)N1CCN(c2ccccn2)CC1,2.1µM*,14µM*,0.89µM*,?,6.7µM*,1.3µM*
COc1ccc(C=C2c3ccccc3C(=O)c3ccccc32)c(OC)c1,?,.,-24%,23µM*,-4%,-6%
O=C(c1cccc(Br)c1)c1cn(-c2ccccc2)nc1C(=O)c1ccccc1,-1%,-16%,1%,?,-1%,-11%
Cc1ccc(NC(=O)c2ccc(OCC3CCCO3)cc2)cc1 (stereo not given),?,7.9µM*,2.5µM*,?,6µM*,2.2µM*
CCc1ccc(-n2nc(CO)c(C(=O)NCCOC)n2)cc1,.,-2%,.,.,17µM*,.
CCN(CC)C1CCN(C(=O)CCn2nnnc2CN2CCOCC2)C1 (stereo not given),1%,.,4%,20%,4%,-4%
N#Cc1ccccc1CSc1ccc(-c2nc3ccccc3[nH]2)cn1,?,-58%,21%,0%,19µM*,21%
CCn1c(C)nc2cc(-c3nc4n(n3)Cc3ccccc3-4)ccc21,-19%,-65%,-43%,?,0.024µM*,-48%
Cc1cn(C)c(CC(=O)N2CCN(c3ccc(F)cc3)CC2)c1C(=O)O,.,.,.,.,4%,.
CCN(CC)C(=O)Cn1cc(C(=O)C(=O)N(CC)C2CCCCC2)c2ccccc21,-1%,.,0%,-8%,-2%,-3%
CCCCNC(=S)N1CCN(C(c2ccccc2)c2ccccc2)CC1,-6%,-27%,3%,21µM*,-1%,-5%
CCCCOC(=O)c1ccc(NC(=O)c2c(OC)cccc2OC)cc1,0%,-14%,-3%,2%,-9%,-7%
O=C(c1cnn(C(=O)c2ccc(O)cc2)c1)c1ccccc1O,-4%,-6%,0%,3%,3.8µM*,2%
Cc1cc(C(=O)COC(=O)c2ccc3c(c2)OCO3)c(C)n1CC1CCCO1 (stereo not given),?,18%,1.3µM*,?,2.1µM*,1.6µM*
SMILES,ELG1 genotox,SMN2 splice enh,Rab9 promoter act,ELG1 repair inh,FLuc modulator,NPC1 promoter act
Cc1ccc(Sc2c(C=O)c3ccccc3n2C)cc1,-11%,-47%,3%,5.8µM*,2%,2%
Cc1ccc(Cl)cc1NC(=O)N1CCC(CN2CCCCCC2)CC1,.,.,.,.,0%,.
Brc1cccc(C2Nc3cccc4cccc(c34)N2)c1,-1%,.,8%,0%,?,17%
O=C(CCc1ccccc1)Nc1cc2c(cc1Cl)OCCO2,?,13µM*,3.2µM*,?,11µM*,3.5µM*
Cc1ccc(NC(=O)N2CCCC2)cc1Cl,10%,16%,28%,?,-20%,17%
CC1CCCCC1NC(=O)CN(C)S(=O)(=O)c1cccc2cccnc12 (stereo not given),-4%,.,0%,2%,6%,1%
COC(=O)Nc1ccc(SCC(=O)c2ccccc2)cc1,12%,14%,?,19%,19µM*,17%
COc1ccc(-n2c(/C=C(\C)O)nc(=O)c3c(C)cc(C)nc32)cc1,-9%,2%,-5%,8.2µM*,-7%,-5%
CSc1ccc(-c2nc(CN3CCCCC3c3cccnc3)c(C)o2)cc1 (stereo not given),-9%,.,-1%,?,-10%,-2%
COc1ccccc1CNC(=O)Cn1ncc2c(C)n(Cc3ccccc3Cl)c(C)c2c1=O,.,-15%,.,.,-17%,.
CC(=O)Nc1cccc(C(=O)N/N=C/c2cccnc2)c1,9%,4%,11%,30%,?,2%
O=C(CSc1nc2c(c(=O)[nH]1)CCC2)Nc1ccccc1C(F)(F)F,.,.,.,.,-9%,.
COc1ccccc1C(=O)Nc1ccc(OCC(=O)N2CC(C)OC(C)C2)cc1 (stereo not given),9%,.,-5%,?,5.4µM*,0%
CN(C)c1ccc(/C=C(\NC(=O)c2ccccc2)C(=O)NCc2cccnc2)cc1,-2%,.,-3%,4%,11µM*,0%
CCOc1cccc(/C=C/c2cc(C(=O)O)c3ccccc3n2)c1OC,?,.,4.5µM*,?,1.1µM*,2µM*
Cc1cc(NC(=O)COC(=O)C2CC(=O)N(c3ccccc3)C2)no1 (stereo not given),1%,.,14%,9%,1%,-2%
Cc1ccc(-n2c(N)c(-c3nc4ccccc4n3C)sc2=S)cc1,-1%,-21%,28%,?,-2%,?
CCCc1cc2c(=O)c(-c3nc4ccccc4s3)c(COCC(=O)O)oc2cc1O,6%,51%,?,?,9.5µM*,2%
CCN(C(=O)COC(=O)c1ccc(=O)n(Cc2ccccc2)n1)C1CCS(=O)(=O)C1 (stereo not given),2%,.,-3%,?,-2%,-1%
Cc1cccnc1NC(=O)Nc1cccs1,17%,13%,11%,?,12µM*,14%
S=C(NCc1ccccc1)Nc1ccc2ccccc2c1,?,.,?,?,13µM*,2.2µM*
CCCOc1ccc(C(=O)Nc2cccc(-c3nc4ccccc4[nH]3)c2)cc1,.,?,.,.,4.8µM*,.
